From the supplement of paper PMC4466140

Target: AgAbp1
Test: SPOT peptide array binding signal intensity (averaged, normalized) (arbitrary units (background-subtracted, floor 0; scale differs between SH3 domains)); higher = stronger binding of the SH3 domain to the peptide
How it was run: (§1)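 Binding signal is given in arbitrary units that differ between domains and is the normalized, background-subtracted spot intensity averaged across replicates. Each GST-SH3 fusion from one of four yeast species was made in E. coli BL21(DE3), purified on glutathione Sepharose and incubated at 10 μg/ml overnight at 4°C on cellulose-bound synthetic 15-mer peptides in which cysteines were replaced by serines. Detection used anti-GST antibody, an HRP anti-mouse secondary and luminol, followed by imaging and Genespotter quantification.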

Row | Binder | SPOT peptide array binding signal intensity
1 | KNPRRQLQIPRQQPS | 242

Target: AgBbc1
Test: as above
How it was run: as §1

Row | Binder | SPOT peptide array binding signal intensity
2 | KNPRRQLQIPRQQPS | 60.8

Target: AgBem1-D1
Test: as above
How it was run: as §1

Row | Binder | SPOT peptide array binding signal intensity
3 | KNPRRQLQIPRQQPS | 73

Target: AgBzz1-D1
Test: as above
How it was run: as §1

Row | Binder | SPOT peptide array binding signal intensity
4 | KNPRRQLQIPRQQPS | 77

Target: AgBzz1-D2
Test: as above
How it was run: as §1

Row | Binder | SPOT peptide array binding signal intensity
5 | KNPRRQLQIPRQQPS | 44

Target: AgCyk3
Test: as above
How it was run: as §1

Row | Binder | SPOT peptide array binding signal intensity
6 | KNPRRQLQIPRQQPS | ≤ 0

Target: AgFus1
Test: as above
How it was run: as §1

Row | Binder | SPOT peptide array binding signal intensity
7 | KNPRRQLQIPRQQPS | 9.5

Target: AgHof1
Test: as above
How it was run: as §1

Row | Binder | SPOT peptide array binding signal intensity
8 | KNPRRQLQIPRQQPS | 55.8

Target: AgHse1
Test: as above
How it was run: as §1

Row | Binder | SPOT peptide array binding signal intensity
9 | KNPRRQLQIPRQQPS | 142

Target: AgLsb1
Test: as above
How it was run: as §1

Row | Binder | SPOT peptide array binding signal intensity
10 | KNPRRQLQIPRQQPS | 100

Target: AgLsb4
Test: as above
How it was run: as §1

Row | Binder | SPOT peptide array binding signal intensity
11 | KNPRRQLQIPRQQPS | 25

Target: AgMyo5
Test: as above
How it was run: as §1

Row | Binder | SPOT peptide array binding signal intensity
12 | KNPRRQLQIPRQQPS | 7

Target: AgNbp2
Test: as above
How it was run: as §1

Row | Binder | SPOT peptide array binding signal intensity
13 | KNPRRQLQIPRQQPS | 16.5

Target: AgRvs167
Test: as above
How it was run: as §1

Row | Binder | SPOT peptide array binding signal intensity
14 | KNPRRQLQIPRQQPS | 2.67

Target: AgSho1
Test: as above
How it was run: as §1

Row | Binder | SPOT peptide array binding signal intensity
15 | KNPRRQLQIPRQQPS | ≤ 0

Target: AgSla1-D1-D2
Test: as above
How it was run: as §1

Row | Binder | SPOT peptide array binding signal intensity
16 | KNPRRQLQIPRQQPS | 44

Target: AgSla1-D3
Test: as above
How it was run: as §1

Row | Binder | SPOT peptide array binding signal intensity
17 | KNPRRQLQIPRQQPS | 2.5

Target: CaAbp1-D1
Test: as above
How it was run: as §1

Row | Binder | SPOT peptide array binding signal intensity
18 | KNPRRQLQIPRQQPS | 728

Target: CaAbp1-D2
Test: as above
How it was run: as §1

Row | Binder | SPOT peptide array binding signal intensity
19 | KNPRRQLQIPRQQPS | 464

Target: CaBbc1
Test: as above
How it was run: as §1

Row | Binder | SPOT peptide array binding signal intensity
20 | KNPRRQLQIPRQQPS | 218

Target: CaBem1-D1
Test: as above
How it was run: as §1

Row | Binder | SPOT peptide array binding signal intensity
21 | KNPRRQLQIPRQQPS | 73

Target: CaBzz1-D1
Test: as above
How it was run: as §1

Row | Binder | SPOT peptide array binding signal intensity
22 | KNPRRQLQIPRQQPS | 84

Target: CaBzz1-D2
Test: as above
How it was run: as §1

Row | Binder | SPOT peptide array binding signal intensity
23 | KNPRRQLQIPRQQPS | 42

Target: CaCyk3
Test: as above
How it was run: as §1

Row | Binder | SPOT peptide array binding signal intensity
24 | KNPRRQLQIPRQQPS | 7

Target: CaFus1
Test: as above
How it was run: as §1

Row | Binder | SPOT peptide array binding signal intensity
25 | KNPRRQLQIPRQQPS | 208

Target: CaHof1
Test: as above
How it was run: as §1

Row | Binder | SPOT peptide array binding signal intensity
26 | KNPRRQLQIPRQQPS | ≤ 0

Target: CaHse1
Test: as above
How it was run: as §1

Row | Binder | SPOT peptide array binding signal intensity
27 | KNPRRQLQIPRQQPS | 1

Target: CaLsb1
Test: as above
How it was run: as §1

Row | Binder | SPOT peptide array binding signal intensity
28 | KNPRRQLQIPRQQPS | 0.5

Target: CaLsb4
Test: as above
How it was run: as §1

Row | Binder | SPOT peptide array binding signal intensity
29 | KNPRRQLQIPRQQPS | 51.5

Target: CaMyo5
Test: as above
How it was run: as §1

Row | Binder | SPOT peptide array binding signal intensity
30 | KNPRRQLQIPRQQPS | 5

Target: CaNbp2
Test: as above
How it was run: as §1

Row | Binder | SPOT peptide array binding signal intensity
31 | KNPRRQLQIPRQQPS | 333

Target: CaRvs167
Test: as above
How it was run: as §1

Row | Binder | SPOT peptide array binding signal intensity
32 | KNPRRQLQIPRQQPS | 12

Target: CaRvs167-3
Test: as above
How it was run: as §1

Row | Binder | SPOT peptide array binding signal intensity
33 | KNPRRQLQIPRQQPS | 11.8

Target: CaSho1
Test: as above
How it was run: as §1

Row | Binder | SPOT peptide array binding signal intensity
34 | KNPRRQLQIPRQQPS | 47.5

Target: CaSla1-D1-D2
Test: as above
How it was run: as §1

Row | Binder | SPOT peptide array binding signal intensity
35 | KNPRRQLQIPRQQPS | 148

Target: CaSla1-D3
Test: as above
How it was run: as §1

Row | Binder | SPOT peptide array binding signal intensity
36 | KNPRRQLQIPRQQPS | 1.25

Target: ScAbp1
Test: as above
How it was run: as §1

Row | Binder | SPOT peptide array binding signal intensity
37 | KNPRRQLQIPRQQPS | 146

Target: ScBbc1
Test: as above
How it was run: as §1

Row | Binder | SPOT peptide array binding signal intensity
38 | KNPRRQLQIPRQQPS | 7.25

Target: ScBem1-D1
Test: as above
How it was run: as §1

Row | Binder | SPOT peptide array binding signal intensity
39 | KNPRRQLQIPRQQPS | 29

Target: ScBzz1-D1
Test: as above
How it was run: as §1

Row | Binder | SPOT peptide array binding signal intensity
40 | KNPRRQLQIPRQQPS | 47.5

Target: ScBzz1-D2
Test: as above
How it was run: as §1

Row | Binder | SPOT peptide array binding signal intensity
41 | KNPRRQLQIPRQQPS | 8

Target: ScCyk3
Test: as above
How it was run: as §1

Row | Binder | SPOT peptide array binding signal intensity
42 | KNPRRQLQIPRQQPS | 15

Target: ScFus1
Test: as above
How it was run: as §1

Row | Binder | SPOT peptide array binding signal intensity
43 | KNPRRQLQIPRQQPS | 98

Target: ScHof1
Test: as above
How it was run: as §1

Row | Binder | SPOT peptide array binding signal intensity
44 | KNPRRQLQIPRQQPS | 0.75

Target: ScHse1
Test: as above
How it was run: as §1

Row | Binder | SPOT peptide array binding signal intensity
45 | KNPRRQLQIPRQQPS | 527

Target: ScLsb1
Test: as above
How it was run: as §1

Row | Binder | SPOT peptide array binding signal intensity
46 | KNPRRQLQIPRQQPS | 162

Target: ScLsb2
Test: as above
How it was run: as §1

Row | Binder | SPOT peptide array binding signal intensity
47 | KNPRRQLQIPRQQPS | 2

Target: ScLsb3
Test: as above
How it was run: as §1

Row | Binder | SPOT peptide array binding signal intensity
48 | KNPRRQLQIPRQQPS | 132

Target: ScLsb4
Test: as above
How it was run: as §1

Row | Binder | SPOT peptide array binding signal intensity
49 | KNPRRQLQIPRQQPS | 12

Target: ScMyo3
Test: as above
How it was run: as §1

Row | Binder | SPOT peptide array binding signal intensity
50 | KNPRRQLQIPRQQPS | 2

Target: ScMyo5
Test: as above
How it was run: as §1

Row | Binder | SPOT peptide array binding signal intensity
51 | KNPRRQLQIPRQQPS | 1

Target: ScNbp2
Test: as above
How it was run: as §1

Row | Binder | SPOT peptide array binding signal intensity
52 | KNPRRQLQIPRQQPS | 173

Target: ScPex13
Test: as above
How it was run: as §1

Row | Binder | SPOT peptide array binding signal intensity
53 | KNPRRQLQIPRQQPS | ≤ 0

Target: ScRvs167
Test: as above
How it was run: as §1

Row | Binder | SPOT peptide array binding signal intensity
54 | KNPRRQLQIPRQQPS | 13.5

Target: ScSho1
Test: as above
How it was run: as §1

Row | Binder | SPOT peptide array binding signal intensity
55 | KNPRRQLQIPRQQPS | 95

Target: ScSla1-D1-D2
Test: as above
How it was run: as §1

Row | Binder | SPOT peptide array binding signal intensity
56 | KNPRRQLQIPRQQPS | 442

Target: ScSla1-D3
Test: as above
How it was run: as §1

Row | Binder | SPOT peptide array binding signal intensity
57 | KNPRRQLQIPRQQPS | 21

Target: SpAbp1-D1
Test: as above
How it was run: as §1

Row | Binder | SPOT peptide array binding signal intensity
58 | KNPRRQLQIPRQQPS | 306

Target: SpBbc1
Test: as above
How it was run: as §1

Row | Binder | SPOT peptide array binding signal intensity
59 | KNPRRQLQIPRQQPS | 1

Target: SpBzz1-D1
Test: as above
How it was run: as §1

Row | Binder | SPOT peptide array binding signal intensity
60 | KNPRRQLQIPRQQPS | 240

Target: SpBzz1-D2
Test: as above
How it was run: as §1

Row | Binder | SPOT peptide array binding signal intensity
61 | KNPRRQLQIPRQQPS | 0.5

Target: SpCyk3
Test: as above
How it was run: as §1

Row | Binder | SPOT peptide array binding signal intensity
62 | KNPRRQLQIPRQQPS | 1

Target: SpHof1
Test: as above
How it was run: as §1

Row | Binder | SPOT peptide array binding signal intensity
63 | KNPRRQLQIPRQQPS | 126

Target: SpHof1-2
Test: as above
How it was run: as §1

Row | Binder | SPOT peptide array binding signal intensity
64 | KNPRRQLQIPRQQPS | 11.5

Target: SpHof1-3
Test: as above
How it was run: as §1

Row | Binder | SPOT peptide array binding signal intensity
65 | KNPRRQLQIPRQQPS | 266

Target: SpHse1
Test: as above
How it was run: as §1

Row | Binder | SPOT peptide array binding signal intensity
66 | KNPRRQLQIPRQQPS | 260

Target: SpLsb1
Test: as above
How it was run: as §1

Row | Binder | SPOT peptide array binding signal intensity
67 | KNPRRQLQIPRQQPS | 54.2

Target: SpLsb4
Test: as above
How it was run: as §1

Row | Binder | SPOT peptide array binding signal intensity
68 | KNPRRQLQIPRQQPS | 129

Target: SpMyo1
Test: as above
How it was run: as §1

Row | Binder | SPOT peptide array binding signal intensity
69 | KNPRRQLQIPRQQPS | 2

Target: SpNbp2
Test: as above
How it was run: as §1

Row | Binder | SPOT peptide array binding signal intensity
70 | KNPRRQLQIPRQQPS | 53

Target: SpPex13
Test: as above
How it was run: as §1

Row | Binder | SPOT peptide array binding signal intensity
71 | KNPRRQLQIPRQQPS | 5

Target: SpRvs167
Test: as above
How it was run: as §1

Row | Binder | SPOT peptide array binding signal intensity
72 | KNPRRQLQIPRQQPS | 16.7

Target: SpSla1-D1-D2
Test: as above
How it was run: as §1

Row | Binder | SPOT peptide array binding signal intensity
73 | KNPRRQLQIPRQQPS | 3.5

Target: SpSla1-D3
Test: as above
How it was run: as §1

Row | Binder | SPOT peptide array binding signal intensity
74 | KNPRRQLQIPRQQPS | 2
